ASK1 primary: human ASK1 kinase inhibition, primary screen. inhibition, % at 7.44 µM. 0.99% of 22,000 active. AID 1159602. Q99683. AlphaScreen MKK6 phosphorylation by ASK1, luminescence; in the data active = inhibition above about 35%;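 note: 0% = median of compound wells and 100% = no enzyme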
ULK1 primary: human ULK1 kinase inhibition, primary screen; AID 1259251; 1.9% of 30,000 active; AlphaScreen Atg13 phosphorylation by ULK1, luminescence; O75385; inhibition, % at 5.96 µM; in the data active = inhibition above about 43%;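 note: 0% = median of compound wells and 100% = no enzyme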
Numbers without * were called inactive; . = not tested or not shown. Shown are actives, neighbours in structure and some others; about 2.5% of the full set was active somewhere.

SMILES | ASK1 primary | ULK1 primary
CNC(=O)c1ncccc1Nc1cc(Nc2ccc3c(c2)CCC(=O)N3)ncc1C(F)(F)F | -6 | 48*
Cc1cc(N)nc(-c2ccc(C(=O)NC3CC3)cc2)n1 | 3 | 56*
CN1CCN(CCNC(=O)c2cccc(CN(C(=O)c3nc4ccc(-c5cn[nH]c5)cc4s3)C3CC3)c2)CC1 | -37 | 53*
COc1cc2nc(NC3CCN(Cc4ccccc4)CC3)nc(Nc3ccccc3)c2cc1OC | -9 | -3
CN(C)c1cccc(Nc2nc(NC3CCN(Cc4ccccc4)CC3)c3ncn(Cc4ccc(C(F)(F)F)cc4)c3n2)c1 | 34 | 44*
Cn1cc(-c2cc(Nc3ccc(-n4cnc(N5CCOCC5)n4)cc3)ncc2Cl)cn1 | -50 | -14
CCCNc1nc(Nc2ccc(-n3ccnc3)cc2)nc2nc[nH]c12 | -45 | 41
Cc1ncn(-c2ccc(Nc3nccc(-c4ccc(N5CCC(O)CC5)nc4)n3)cc2)n1 | 0 | 46*
O=C(Nc1ccc2[nH]ncc2c1)C(O)c1ccc(Br)cc1 (centres undefined) | -17 | 0
CC(=O)Nc1ccc(Nc2nc(NCc3cccnc3)nc3c2ncn3-c2ccsc2)cc1 | 11 | 55*
CC(=O)Nc1ccc(Nc2nc(-c3cccc(N)c3)nc3c2ncn3C(C)C)cc1 | 5 | 35
COc1cc(Nc2ccc(N3CCC(C(=O)NCCOc4ccccc4)CC3)nn2)cc(OC)c1OC | -2 | 9
Cc1ncn(-c2ccc(Nc3ncc4cccc(-c5ccn(C)n5)c4n3)cc2)n1 | -74 | 89*
CC(=O)c1cccc(-c2nc(NCc3cccc(C(F)(F)F)c3)c3ncn(Cc4ccc(C(F)(F)F)cc4)c3n2)c1 | 5 | -12
Cc1nc(C)n(-c2ccc(Nc3nccc(-c4cc(F)cc(-c5cnoc5)c4)n3)cc2)n1 | 34 | 45*
CC(C)n1cnc2c(Nc3ccc(N4CCOCC4)cc3)nc(NCc3ccc4c(c3)OCO4)nc21 | 35 | 7
Cc1cnc(NCCCN2CCCC2=O)nc1NCCCN1CCCC1=O | -2 | 1
N#Cc1cc(-c2ccnc(Nc3ccc(N)cc3)n2)ccc1N1CCC(O)CC1 | 8 | 85*
Cc1nc(C)n(-c2ccc(Nc3nccc(-c4cc(F)cc(-c5cnn(C)c5)c4)n3)cc2)n1 | 31 | -6
CNC(=O)c1ccncc1Nc1cc(Nc2ccc3c(c2)CC(=O)N3)ncc1C(F)(F)F | 11 | 56*
CC(=O)Nc1ccc(Nc2nc(Nc3ncccn3)nc3c2ncn3C(C)C)cc1 | 3 | 47*
COc1cc2nc(Nc3ccccn3)nc(Nc3ccc(N4CCOCC4)cc3)c2cc1OC | 9 | -9
Cn1nnc(-c2ccc(Nc3nccc(-c4ccc(N5CCC(O)CC5)c(C#N)c4)n3)cc2)n1 | 0 | 28
Cc1cnc(Nc2cccc(N(C)C)c2)nc1Nc1ccc(N2CCOCC2)cc1 | 23 | 37
CC(C)n1cnc2c(Nc3ccc(N4CCOCC4)cc3)nc(NCc3cccnc3)nc21 | 10 | 47*
SMILES | ASK1 primary | ULK1 primary
O=C(C(O)c1ccc(F)cc1)N1CCC(Nc2ccc3[nH]ncc3c2)CC1 (centres undefined) | 0 | 0
O=C(Nc1ccccc1)c1csc(Nc2ccncn2)n1 | 0 | 3
CCN(CC)C(=O)C1CCCN(c2nc(NCc3cccnc3)c3cc(OC)c(OC)cc3n2)C1 (centres undefined) | 2 | 9
O=C(c1cc(O)c(O)c(O)c1)c1ccc(O)c(O)c1O | . | 83*
CNC(=O)c1cc(F)c(F)cc1Nc1cc(Nc2ccc3c(c2)CC(=O)N3)ncc1C(F)(F)F | 9 | 30
CC(C)n1c(NCc2cccnc2)nc2c(Nc3ccc4c(c3)OCO4)ncnc21 | -9 | 3
O=C(NCCc1ccc(O)cc1)c1cnc(-c2csc3ccccc23)s1 | 2 | -31
CNC(=O)c1cc(F)ccc1Nc1cc(Nc2ccc3c(c2)CC(=O)N3)ncc1C(F)(F)F | 16 | 66*
COc1cc2nc(Nc3cc(OC)c(OC)c(OC)c3)nc(NC3CC3)c2cc1OC | 15 | -5
COc1cc2nc(Nc3ccc(N4CCOCC4)cc3)nc(Nc3ccc(OCCN4CCCCC4)cc3)c2cc1OC | 49* | -8
COc1cc(NC(=O)c2ccnc(Nc3nccc4ccccc34)c2)cc(OC)c1OC | 29 | 16
C[C@H](Cc1ccc(O)c(O)c1)[C@@H](C)Cc1ccc(O)c(O)c1 | . | 78*
CN(C)Cc1cnc(Nc2ccc(N3CCOCC3)cc2)cc1Nc1ccccc1C#N | 13 | 5
CC(=O)Nc1ccc(Nc2nc(Nc3ccncn3)nc3c2ncn3-c2ccccc2)cc1 | 5 | -49
Cc1ncn(-c2ccc(Nc3ncc4cccc(-c5cccc6c5ccn6C)c4n3)cc2)n1 | -5 | -5
Cc1cc(C)nc(Oc2ccc(NC(=O)CCl)cc2)n1 | . | 0
CCNc1cc(C(=O)Nc2ccc(N3CCOCC3)cc2)ccn1 | 10 | 31
O=C(Nc1ccc(N2CCOCC2)cc1)c1ccnc(NCCN2CCOCC2)c1 | -18 | 47*
COc1ccc2c(c1)C[C@H](C(=O)Nc1ccc(-c3cn[nH]c3C)cc1SCCN(C)C)NC2 | -6 | 1
COc1cc2nc(N3CCOCC3)nc(Nc3ccc(N4CCOCC4)cc3)c2cc1OC | 10 | -11
O=C(NCc1nc2ccccc2[nH]1)c1cnc(-c2ccc(N3CCOCC3)nc2)s1 | -6 | 3
CNC(=O)c1ccccc1Nc1cc(Nc2ccc3c(c2)CC(=O)N3)ncc1C(F)(F)F | 0 | 73*
Cn1ncnc1-c1ccc(Nc2nccc(-c3ccccc3)n2)cc1 | -14 | -1
CCOc1nc2cccc(C(=O)OC(C)OC(=O)OC3CCCCC3)c2n1Cc1ccc(-c2ccccc2-c2nn[nH]n2)cc1 (centres undefined) | . | 53*
COc1cc(Nc2nc(Nc3ccc(-n4ccnc4)cc3)nc3c2ncn3C(C)C)cc(OC)c1OC | 4 | 10
SMILES | ASK1 primary | ULK1 primary
COc1cc2nc(Nc3nc4ccccc4n3C)nc(Nc3ccc4c(c3)OCO4)c2cc1OC | -5 | -1
CC(=O)OC[C@H]1O[C@@H](OC(C)=O)[C@H](OC(C)=O)[C@@H]1OC(C)=O | . | -3
Cn1cnnc1-c1ccc(Nc2nccc(-c3cncc(N4CCOCC4)c3)n2)cc1 | 7 | 58*
COc1ccc(-c2cccc(C(=O)NCCN3CCOCC3)n2)cn1 | 2 | 3
CN1CCN(c2ccc(-c3nc(C(=O)NCc4ccccc4)cs3)cc2)CC1 | -7 | -2
COc1ccc(S(=O)(=O)/N=C2\C=CC(=O)C(Cl)=C2)cc1 | . | 44*
CC(=O)N1CCC(Nc2ncc3cccc(-c4ccc(C)nc4)c3n2)CC1 | -5 | 11
Cc1cnc(Nc2ccc3ncccc3c2)nc1NCCc1ccc(O)cc1 | 4 | 51*
CC(=O)Nc1ccc(Nc2nc(NCc3cccnc3)nc3c2ncn3-c2ccccc2)cc1 | -14 | 7
Cc1nc(C)n(-c2ccc(Nc3nccc(-c4cncc(F)c4)n3)cc2)n1 | 2 | 2
OCCN1CCN(c2cc(-c3ccc(F)cc3)nc(-c3ccccc3)n2)CC1 | . | -37
CN(C)C(=O)c1ncccc1Nc1cc(Nc2ccc3c(c2)CC(=O)N3)ncc1C(F)(F)F | -11 | 40
CC(=O)N1CCN(c2ccc(NC(=O)COc3ccc(C)c(C)c3)cc2)CC1 | . | 1
CNC(=O)c1ncccc1Nc1cc(Nc2ccc3[nH]ncc3c2)ncc1C(F)(F)F | 5 | 24
Cc1ncn(-c2ccc(Nc3nccc(-c4noc(C)c4I)n3)cc2)n1 | 9 | 6
COc1cc(Nc2nc(Cl)nc3nc[nH]c23)cc(OC)c1OC | -6 | -12
c1ccc(Nc2nc(Nc3ccc(-n4ccnc4)cc3)nc3nc[nH]c23)cc1 | -9 | 24
